Reference: PubChem BioAssay (EPA / NIEHS)
Results filed as inconclusive are left out. A structure can be active in one record and inactive in another. The source made the active and inactive calls. How the source made its calls, unless noted: active means hit-call score of the fitted dose curve at least 0.9, where 1 is the maximum; inactive means score below 0.9.

How the values were obtained:
[1] = target: Transcription factor Sp1 (Homo sapiens) (UniProt P08047); experiment: ATG_Sp1_CIS: Attagene CIS-FACTORIAL HepG2 Assay for human Specificity Protein 1 (Sp1) (AID 2282961); conditions: HepG2 Sp1 cis-reporter transcription, actives raise or lower the signal
Procedure, shortened: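 After transient transfection of HepG2 cells with cis-promoter reporter units and 24 h chemical treatment, reporter transcripts were quantified by RT-PCR and capillary electrophoresis fluorescence. Gain- and loss-of-signal fitted against DMSO.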

[2] = ATG_SREBP_CIS: Attagene CIS-FACTORIAL HepG2 Assay for human Sterol Regulatory Element Binding (SREBP) (AID 2282962); conditions: HepG2 Attagene cis-factorial SREBP reporter, mRNA; actives raise or lower the signal
Procedure, shortened: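 Endogenous SREBP activity read as cis-element-driven reporter transcript in transiently transfected HepG2, 24 h post-dosing; quantified via RT-PCR plus capillary electrophoresis of fluorescent fragments. Gain or loss of signal fitted relative to DMSO baseline.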

[3] = target: Signal transducer and activator of transcription 3 (Homo sapiens) (UniProt P40763); experiment: ATG_STAT3_CIS: Attagene CIS-FACTORIAL HepG2 Assay for human Signal Transducer and Activator of Transcription 3 (STAT3) (AID 2282963); conditions: HepG2, Attagene cis-factorial STAT3 reporter transcription; actives raise or lower the signal
Procedure, shortened: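 Readout: fluorescent reporter mRNA fragments resolved by capillary electrophoresis. Setup: HepG2 transfected with MRTUs reporting endogenous transcription-factor activity, dosed 24 h. Gain or loss of signal fitted bidirectionally against DMSO control.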

[4] = ATG_TA_CIS: Attagene CIS-FACTORIAL HepG2 Assay for human TA Basal Promoter (AID 2282964); conditions: HepG2 Attagene CIS-factorial TA basal promoter reporter; actives raise or lower the signal
Procedure, shortened: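 HepG2 cells transiently transfected with multiple reporter units under cis promoter elements, reporting endogenous transcription factor activity; this endpoint tracks the TA basal promoter as background control. Reporter mRNA after 24 h dosing measured by RT-PCR/capillary electrophoresis; bidirectional fits versus DMSO.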

[5] = ATG_TCF_b_cat_CIS: Attagene CIS-FACTORIAL HepG2 Assay for human T-Cell-Factor with beta-catenin (TCF/b-cat) (AID 2282965); conditions: HepG2 TCF/beta-catenin cis-reporter transcription, actives raise or lower the signal
Procedure, shortened: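 HepG2, transient MRTU transfection, cis-element-driven reporters (endogenous TFs). 24 h compound exposure. Readout: reporter mRNA by RT-PCR + 6-FAM primer extension, HpaI digest, capillary electrophoresis. Gain/loss fit vs DMSO baseline.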

[6] = ATG_TAL_CIS: Attagene CIS-FACTORIAL HepG2 Assay for human TAL Basal Promoter (AID 2282966); conditions: HepG2 Attagene cis-factorial TAL promoter reporter; actives raise or lower the signal;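 further: background control endpoint measuring basal TAL promoter reporter mRNA not a specific factor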
Procedure, shortened: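 After 24 hours of chemical exposure, transfected HepG2 cells yielded RNA that was converted to 6-FAM-labelled, HpaI-digested reporter fragments for capillary electrophoresis. Values derive from bidirectional fitting against DMSO controls.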

[7] = ATG_TGFb_CIS: Attagene CIS-FACTORIAL HepG2 Assay for human Transforming Growth Factor (TGF) (AID 2282967); conditions: HepG2 Attagene CIS TGFb reporter, mRNA transcription; actives raise or lower the signal
Procedure, shortened: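 HepG2 cells transiently transfected with cis-promoter-driven multiple reporter units measure endogenous TF activity; reporter mRNA quantified at 24 h by RT-PCR, FAM labeling, HpaI digestion and capillary electrophoresis. Bidirectional fit vs DMSO.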

[8] = target: Nuclear receptor subfamily 1 group I member 3 (Homo sapiens) (UniProt Q14994); experiment: ATG_CAR_TRANS: Attagene TRANS-FACTORIAL HepG2 Assay for human Constitutive Androstane Receptor (CAR) (AID 2282969; active means hit-call score of the fitted dose curve at least 0.9, where 1 is the maximum;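 further: activators raise reporter mRNA above DMSO so AC50 marks induction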); conditions: HepG2 Attagene TRANS-FACTORIAL CAR reporter
Procedure, shortened: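 Transiently transfected HepG2, multiplex TRANS reporters (CAR-Gal4 chimera driving GAL4-UAS reporter). 24 h dosing. Readout: reporter transcript by RT-PCR + capillary electrophoresis, fluorescence intensity; positive direction vs DMSO.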

[9] = ATG_VDRE_CIS: Attagene CIS-FACTORIAL HepG2 Assay for human Vitamin D Receptor Element (VDRE) (AID 2282968); conditions: HepG2 VDRE cis-reporter transcription, actives raise or lower the signal
Procedure, shortened: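 Transient MRTU transfection of HepG2, 24 h compound exposure. Readout: reporter transcripts via RT-PCR and capillary electrophoresis, fluorescence. Bidirectional fit vs DMSO.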

[10] = target: Estrogen receptor (Homo sapiens) (UniProt P03372); experiment: ATG_ERa_TRANS: Attagene TRANS-FACTORIAL HepG2 Assay for human Estrogen Receptor alpha (ERa) (AID 2282970; active means hit-call score of the fitted dose curve at least 0.9, where 1 is the maximum); conditions: HepG2 Attagene TRANS ERa GAL4 reporter, mRNA
Procedure, shortened: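 Liver-derived HepG2 cells expressing chimeric nuclear receptor-Gal4 proteins from transient transfection were exposed for 24 hours. Gain of reporter mRNA signal versus DMSO, read by capillary electrophoresis of FAM-labelled PCR products, was recorded.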

Measured: AC50

Transcription factor Sp1 (Homo sapiens), sequence (P08047 whole entry, looked up): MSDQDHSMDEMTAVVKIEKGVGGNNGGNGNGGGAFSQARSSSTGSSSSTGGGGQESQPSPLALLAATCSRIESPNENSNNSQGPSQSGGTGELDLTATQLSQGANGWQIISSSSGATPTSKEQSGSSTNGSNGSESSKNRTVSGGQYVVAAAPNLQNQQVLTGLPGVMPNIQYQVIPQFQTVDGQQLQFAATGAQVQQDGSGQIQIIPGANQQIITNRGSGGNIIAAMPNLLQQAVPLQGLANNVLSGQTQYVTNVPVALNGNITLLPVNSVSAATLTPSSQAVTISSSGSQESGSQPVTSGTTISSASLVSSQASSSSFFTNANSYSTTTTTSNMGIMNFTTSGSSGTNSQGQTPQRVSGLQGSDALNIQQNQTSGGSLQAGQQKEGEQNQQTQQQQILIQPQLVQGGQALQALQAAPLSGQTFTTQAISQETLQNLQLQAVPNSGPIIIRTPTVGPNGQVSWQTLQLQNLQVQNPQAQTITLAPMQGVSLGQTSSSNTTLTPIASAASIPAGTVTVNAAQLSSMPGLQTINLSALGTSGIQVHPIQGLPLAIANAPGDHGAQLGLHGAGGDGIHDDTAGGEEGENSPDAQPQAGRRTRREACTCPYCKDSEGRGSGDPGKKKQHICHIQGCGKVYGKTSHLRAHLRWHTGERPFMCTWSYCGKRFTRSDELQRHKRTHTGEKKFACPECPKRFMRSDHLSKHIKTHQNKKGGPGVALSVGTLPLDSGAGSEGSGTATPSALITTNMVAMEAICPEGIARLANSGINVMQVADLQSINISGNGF
Estrogen receptor (Homo sapiens), sequence (P03372 whole entry, looked up, the tested form may be a part): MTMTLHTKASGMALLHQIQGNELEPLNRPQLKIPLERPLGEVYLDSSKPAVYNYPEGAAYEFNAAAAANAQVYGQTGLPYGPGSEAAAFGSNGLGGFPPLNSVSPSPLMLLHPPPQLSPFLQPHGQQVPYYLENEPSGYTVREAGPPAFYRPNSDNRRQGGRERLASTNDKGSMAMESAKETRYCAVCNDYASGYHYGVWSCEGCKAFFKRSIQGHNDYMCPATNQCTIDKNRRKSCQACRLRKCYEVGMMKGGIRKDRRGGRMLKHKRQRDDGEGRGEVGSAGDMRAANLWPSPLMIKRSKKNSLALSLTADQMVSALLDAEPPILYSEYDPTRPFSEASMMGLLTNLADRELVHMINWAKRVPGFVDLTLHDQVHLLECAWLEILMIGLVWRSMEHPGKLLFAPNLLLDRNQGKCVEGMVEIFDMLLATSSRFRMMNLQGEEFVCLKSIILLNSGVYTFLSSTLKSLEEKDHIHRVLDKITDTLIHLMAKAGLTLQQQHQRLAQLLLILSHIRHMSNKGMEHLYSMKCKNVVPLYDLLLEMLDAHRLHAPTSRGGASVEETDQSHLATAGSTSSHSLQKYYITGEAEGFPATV
Nuclear receptor subfamily 1 group I member 3 (Homo sapiens), sequence (Q14994 whole entry, looked up, the tested form may be a part): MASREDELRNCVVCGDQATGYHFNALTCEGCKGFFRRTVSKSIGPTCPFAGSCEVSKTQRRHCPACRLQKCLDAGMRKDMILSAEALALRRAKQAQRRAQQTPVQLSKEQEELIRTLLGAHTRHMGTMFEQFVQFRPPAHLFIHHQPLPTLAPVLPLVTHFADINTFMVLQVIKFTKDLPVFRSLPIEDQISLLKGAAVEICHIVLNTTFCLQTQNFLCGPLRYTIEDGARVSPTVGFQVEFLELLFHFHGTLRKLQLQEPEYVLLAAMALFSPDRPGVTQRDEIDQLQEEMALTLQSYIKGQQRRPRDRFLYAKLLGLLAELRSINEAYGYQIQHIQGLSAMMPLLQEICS
Signal transducer and activator of transcription 3 (Homo sapiens), sequence (P40763 whole entry, looked up, the tested form may be a part): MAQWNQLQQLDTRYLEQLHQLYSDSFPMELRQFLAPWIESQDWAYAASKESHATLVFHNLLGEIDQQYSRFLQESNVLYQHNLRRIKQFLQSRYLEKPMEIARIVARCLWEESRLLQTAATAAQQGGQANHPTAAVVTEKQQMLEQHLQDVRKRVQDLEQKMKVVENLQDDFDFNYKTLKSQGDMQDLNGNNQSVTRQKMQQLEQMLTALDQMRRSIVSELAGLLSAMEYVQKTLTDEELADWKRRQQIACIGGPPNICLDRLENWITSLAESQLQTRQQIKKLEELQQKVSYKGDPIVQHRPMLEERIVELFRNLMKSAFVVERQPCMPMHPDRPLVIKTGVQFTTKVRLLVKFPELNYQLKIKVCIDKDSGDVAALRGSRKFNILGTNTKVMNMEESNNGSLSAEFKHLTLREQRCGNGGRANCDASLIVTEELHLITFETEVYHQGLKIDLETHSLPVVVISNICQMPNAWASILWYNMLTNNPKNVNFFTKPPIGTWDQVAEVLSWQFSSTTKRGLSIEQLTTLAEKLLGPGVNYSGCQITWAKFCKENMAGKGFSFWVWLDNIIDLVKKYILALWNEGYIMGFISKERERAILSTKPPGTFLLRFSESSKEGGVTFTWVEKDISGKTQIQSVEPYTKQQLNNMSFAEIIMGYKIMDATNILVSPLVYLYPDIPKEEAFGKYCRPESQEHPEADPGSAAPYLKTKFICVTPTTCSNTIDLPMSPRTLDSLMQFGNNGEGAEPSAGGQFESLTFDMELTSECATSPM

CCOP(OCC)OCC
not listed: [9] | [10]
inactive: all other assays above

Nc1ncc([N+](=O)[O-])s1
not listed: [5] | [8]
inactive: all other assays above

ClCc1ccccn1
not listed: [5]
inactive: all other assays above

O=CC=O
not listed: [8] | [9]
inactive: all other assays above

COP(=O)(OC)O/C(=C\Cl)c1cc(Cl)c(Cl)cc1Cl
active: [2] 26.9 µM | [4] 73.4 µM | [5] 34.9 µM | [6] 100 µM | [10] 5.86 µM
inactive: [1] | [3] | [7]

CC12CC1(C)C(=O)N(c1cc(Cl)cc(Cl)c1)C2=O (centres undefined)
active: [9] 8.04 µM
inactive: [1] | [2] | [3] | [4] | [6] | [7] | [9] | [8]

CC(=O)c1cc(C(C)(C)C)cc2c1CCC2(C)C
active: [1] 69.3 µM | [2] 54.4 µM | [9] 25.6 µM
not listed: [5] | [8]
inactive: all other assays above

CC(C)c1cccc(C(C)C)c1O
not listed: [5]
inactive: all other assays above

CC(=O)OC(c1ccccc1)C(Cl)(Cl)Cl (centres undefined)
active: [10] 34.8 µM
not listed: [5] | [8]
inactive: all other assays above

c1ccc(N=NNc2ccccc2)cc1
active: [1] 153 µM | [2] 136 µM | [9] 28.4 µM | [10] 27.1 µM
not listed: [5]
inactive: all other assays above

CC(Br)C(=O)O (centres undefined)
not listed: [5]
inactive: all other assays above

CCC(=O)C(CC(C)N(C)C)(c1ccccc1)c1ccccc1 (centres undefined)
active: [2] 14.2 µM
not listed: [5] | [8] | [9]
inactive: all other assays above

O=C(CCl)CCl
active: [1] 33.4 µM | [2] 46 µM | [9] 45.4 µM
not listed: [5] | [8]
inactive: all other assays above

Cc1ccccc1C(=O)Nc1cccc(OC(C)C)c1
inactive: [1] | [2] | [3] | [4] | [6] | [7]
